Compounds with a hit are over-represented: about 2.6% of the library has one in this group of screens.
FLuc inh: qHTS Assay for Inhibitors of Firefly Luciferase; AID 411, 2009; Luciferin 4-monooxygenase (Photinus pyralis), P08659; Potency, µM (doses to about 57.1 µM), for inactives: at the highest dose activity change, negative = inhibition, most hits filed as inhibitors; hit rate 2.2% among 72,000; purified firefly luciferase, luminescence, 8 min; note: potency is the fitted concentration of half-maximal effect; % is set by controls: 0 for no effect and ±100 for the full control effect; nearly all actives have a fitted effect of over 40% in size
Target sequence (P08659 whole entry, looked up): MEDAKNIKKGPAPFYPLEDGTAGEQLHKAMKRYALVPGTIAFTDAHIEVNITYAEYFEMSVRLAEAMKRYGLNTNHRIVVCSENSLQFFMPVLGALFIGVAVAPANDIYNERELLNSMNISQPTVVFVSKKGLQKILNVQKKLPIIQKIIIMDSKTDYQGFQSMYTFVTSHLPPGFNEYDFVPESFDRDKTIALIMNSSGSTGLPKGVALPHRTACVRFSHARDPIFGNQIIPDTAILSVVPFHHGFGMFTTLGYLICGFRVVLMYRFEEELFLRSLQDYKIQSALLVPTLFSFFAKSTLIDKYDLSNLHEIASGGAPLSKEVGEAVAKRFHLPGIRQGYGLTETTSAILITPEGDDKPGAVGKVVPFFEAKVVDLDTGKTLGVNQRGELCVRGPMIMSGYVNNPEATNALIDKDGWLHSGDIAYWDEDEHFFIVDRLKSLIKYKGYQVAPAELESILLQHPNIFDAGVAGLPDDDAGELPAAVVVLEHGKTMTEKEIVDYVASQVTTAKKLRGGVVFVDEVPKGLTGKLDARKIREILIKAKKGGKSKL
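Substrate buffer containing 10 uM ATP (pH 7.2 imidazole, Mg2+, KCl, detergent, BSA) is dispensed, compound pinned in, then luciferase/luciferin detector mix added. After 8 min at ambient temperature, light output is measured.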
HBB splice mod: qHTS Assay for Modulators of Hemoglobin Beta Chain Splicing | HBB splicing reporter cell assay, activation; EGFP reporter with mutant IVS2-654 intron; response scale: normalised to 500 nM splice-correcting PNA | Potency, µM (series often up to 46.1 µM), for the others: top-dose activation, most hits filed as activators | hit rate 0.06% among 65,000; note: potency is the fitted concentration of half-maximal effect; 0% is about no effect
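Compounds were applied for 2 days to HeLa EGFP-654 cells, 500/well in Optimem with 2% FCS. The reporter's EGFP is disrupted by mis-splicing of beta-globin intron IVS2-654. Readout: summed well GFP fluorescence from 488 nm laser scanning; reference was 500 nM antisense […] 654 PNA.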
Epigenetic mod: qHTS Assay for Epigenetic Modulators | Potency, µM (doses to about 46.1 µM), inactives show at the highest dose GFP derepression (activation) | hit rate 0.09% among 68,000 | mouse C127i GFP locus derepression, cytometry, 30 h | AID 597, 2007; note: % of control where 0% means no effect
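Murine C127i mammary cells carrying a silenced, stably integrated CMV-driven GFP reporter were treated with compound for 30 hours at 37 C. After PBS washes, GFP-positive cells were counted by laser-scanning microplate cytometry.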
UbGFP stabilizer: Ubiquitin-GFP Assay | Ubiquitin-GFP reporter cells, proteasome inhibition, GFP fluorescence; response scale: untreated = 0%, 10 µM MG-132 = 100% | Potency, µM (doses to about 45.9 µM), inactives show at the highest dose activation (GFP accumulation), hits mostly activators | 67,000 tested, under 10 active | AID 526, 2006; active = well fitted activation curve with a large enough effect, not every such curve was filed as active; inconclusive = small, poorly fitted or top-dose-only effect, or another doubt; inactive = no such curve, though single readings can be large or run the other way; note: potency is the fitted concentration of half-maximal effect
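U2OS cells stably expressing ubiquitin(G76V)-GFP, seeded overnight in 0.5% FBS medium, were exposed to compounds (qHTS, 46 uM to 2.9 nM) for 4 hr at 37 °C. GFP-positive cells were counted by laser cytometry (488 ex/515 em), normalized between basal and 10 uM MG-132.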
PK Bst: Pyruvate Kinase; purified pyruvate kinase, luminescence ATP production; ribose 5-phosphate activator present at AC10; Potency, µM; hit rate 1.2% among 51,000; in the data active = potency below about 11 µM; inconclusive = mostly about 12 µM to 25 µM;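 the screen sought inhibitors and activators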;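 note: potency is the fitted concentration of half-maximal effect; scaled between full activation by ribose 5 phosphate and full inhibition by luteolin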
Numbers without * were called inactive; [ ] = another dose, or the depositor's remark. Unless noted, calls come from the whole dose curve; as a rule, active = well fitted curve in the direction sought with a large enough effect; inconclusive = small, poorly fitted or top-dose-only effect, or another doubt; inactive = no such curve, though single readings can be large; an effect the other way counts as inactive or inconclusive.

What do the screens show for `O=C(Nc1cnc2ccccc2c1)N1CCCCC1`?
FLuc inh: 10µM*; HBB splice mod: -1%; Epigenetic mod: 1%; UbGFP stabilizer: 13%

Results for COc1ccc(C(=O)N2CCC[C@@]3(CCN(Cc4nccs4)C3)C2)cc1 ?
FLuc inh: 0%[11.4 µM]; HBB splice mod: 1%; Epigenetic mod: -2%[9.22 µM]; UbGFP stabilizer: 3%

Results for O=S(=O)(Nc1ccc2c(c1)OCCO2)c1cccc2nsnc12 ?
FLuc inh: -14%; HBB splice mod: -1%; Epigenetic mod: 0%; UbGFP stabilizer: 13%; PK Bst: 8.6*

What do the screens show for `Cc1cccc(N=c2oc3cc(O)ccc3cc2C(N)=O)c1`?
FLuc inh: -15%; HBB splice mod: -1%; Epigenetic mod: 1%; UbGFP stabilizer: 7%

How did CN1CCN(c2ccnc(-c3ccoc3)n2)CC1 do in these assays?
FLuc inh: -3%[2.29 µM]; HBB splice mod: 1%; Epigenetic mod: -3%[9.22 µM]; UbGFP stabilizer: -8%

Results for c1ccc2nc(-c3nc4ccccc4o3)ccc2c1 ?
FLuc inh: 1.3µM*; HBB splice mod: 0%; Epigenetic mod: 0%; UbGFP stabilizer: 6%; PK Bst: 1.5*

Results for Cc1ccc(NC(=O)c2ccccc2O)cc1 ?
FLuc inh: 5µM*; HBB splice mod: -2%; Epigenetic mod: -1%; UbGFP stabilizer: -3%; PK Bst: 6.3*

Results for COc1ccc(NC(=O)c2ccc3c(c2)OCO3)cc1Cl ?
FLuc inh: 3.2µM*; HBB splice mod: -1%; Epigenetic mod: 0%; UbGFP stabilizer: -2%

How did O=c1c2c(nc3cc(-c4ccc(F)cc4)[nH]n13)CCCC2 do in these assays?
FLuc inh: 7.9µM*; HBB splice mod: 0%[57.5 µM]; Epigenetic mod: 0%; UbGFP stabilizer: -3%; PK Bst: 5.3*

What do the screens show for `O=C(O)CC(NC(=O)c1ccccc1NC(=O)c1ccccc1)C(=O)O` (centres undefined)?
FLuc inh: -6%; HBB splice mod: 0%[9.22 µM]; Epigenetic mod: -2%; UbGFP stabilizer: 1%

What do the screens show for `O=C(c1cc2ccccc2oc1=O)N1CCN(c2ccc(N3CCOCC3)nn2)CC1`?
FLuc inh: 16µM*; HBB splice mod: 1%; Epigenetic mod: -2%; UbGFP stabilizer: -8%

What do the screens show for `c1ccc(Nc2cc(-c3ccoc3)ncn2)cc1`?
FLuc inh: 1%[2.29 µM]; HBB splice mod: 8%; Epigenetic mod: 2%[9.22 µM]; UbGFP stabilizer: 12%

How did Cc1csc(NC(=O)Nc2cccc(Cl)c2)n1 do in these assays?
FLuc inh: 7.9µM*; HBB splice mod: 3%; Epigenetic mod: 3%; UbGFP stabilizer: 3%

Results for C/C(CCC(=O)OC[C@@H]1O[C@H](C#Cc2ccccc2)C=C[C@@H]1Oc1ccc(C)cc1)=N/OC[C@@H](C)[C@H](OCc1ccccc1)C(C)C ?
FLuc inh: 2%[11.4 µM]; HBB splice mod: 0%[9.22 µM]

Results for CCCN1C=CC(=C2C(=O)c3ccccc3C2=O)C=C1 ?
FLuc inh: 0.16µM*; HBB splice mod: 0%; Epigenetic mod: -2%; UbGFP stabilizer: -4%

What do the screens show for `Cn1c2ccccc2c2c(C(=O)NCC3CCCO3)cn(C3CCCC3)c(=O)c21` (centres undefined)?
FLuc inh: 13µM*; HBB splice mod: 2%; Epigenetic mod: 1%; UbGFP stabilizer: -2%

How did Cc1cc2nc(-c3cccnc3SCC(=O)NCc3ccco3)[nH]c2cc1C do in these assays?
FLuc inh: 4µM*; Epigenetic mod: 6%; UbGFP stabilizer: -6%; PK Bst: 3.9*

How did N=C(N)SC(c1ccccc1)c1ccccc1 do in these assays?
FLuc inh: 4%[11.4 µM]; HBB splice mod: -1%[9.22 µM]; Epigenetic mod: -1%[9.22 µM]; UbGFP stabilizer: -5%[9.17 µM]

Results for O=C(Nc1nc2c(s1)CCCC2)c1ccc2ncsc2c1 ?
FLuc inh: 3.2µM*; HBB splice mod: 0%; UbGFP stabilizer: -2%

Results for c1ccc(-n2nnc3c(N4CCOCC4)ncnc32)cc1 ?
FLuc inh: 5µM*; HBB splice mod: 1%[57.5 µM]; Epigenetic mod: 0%; UbGFP stabilizer: -1%; PK Bst: 9.2*

What do the screens show for `COc1ccc(C2=NOC(C(=O)N3CCCc4ccccc43)C2)cc1` (centres undefined)?
FLuc inh: 16µM*; HBB splice mod: 0%; Epigenetic mod: 6%; UbGFP stabilizer: 0%

Results for COc1ccc2c(c1OC)C(=O)N1c3cccc(Cl)c3C(=O)OC21 (centres undefined) ?
FLuc inh: -3%; HBB splice mod: 1%; Epigenetic mod: 0%; UbGFP stabilizer: 12%; PK Bst: >57

How did COc1cccc(NC(=O)c2oc3ccccc3c2NC(=O)c2ccc3c(c2)OCO3)c1 do in these assays?
FLuc inh: 4µM*; HBB splice mod: 1%; Epigenetic mod: 2%; UbGFP stabilizer: 1%; PK Bst: inactive

Results for Nc1nc(N2CCCCC2)nc2ccccc12 ?
FLuc inh: -13%; HBB splice mod: -1%; Epigenetic mod: 2%; UbGFP stabilizer: -2%; PK Bst: 8.5*

How did COc1ccc2nc3c(cc2c1)c(NC(=O)c1cccs1)nn3CC(C)C do in these assays?
FLuc inh: 13µM*; HBB splice mod: -3%[0.369 µM]; Epigenetic mod: 2%; UbGFP stabilizer: 2%; PK Bst: inactive

How did COC(=O)CC1C(=O)NCCN1C(=O)CSc1nnc(Nc2ccc(OC)cc2)s1 (centres undefined) do in these assays?
FLuc inh: 16µM*; HBB splice mod: 0%; Epigenetic mod: 0%; UbGFP stabilizer: 8%

How did Cc1occc1C(=O)Nc1ccc2c(c1)OCCO2 do in these assays?
FLuc inh: 20µM*; HBB splice mod: -1%; Epigenetic mod: -2%; UbGFP stabilizer: 0%; PK Bst: inactive

What do the screens show for `COc1ccc(OC)c(CCNC(=O)Cn2sc3nc(C)cc(C)c3c2=O)c1`?
FLuc inh: 10µM*; HBB splice mod: 0%; Epigenetic mod: 3%; UbGFP stabilizer: 6%

What do the screens show for `CN(C)CCn1c(CO)nc2c1c(=O)n(C)c(=O)n2C`?
FLuc inh: 2%[11.4 µM]; HBB splice mod: 6%[9.22 µM]; Epigenetic mod: 5%[9.22 µM]; UbGFP stabilizer: -1%[9.17 µM]

Results for O=C1C(C=Nc2ccccc2O)=C(O)c2ccccc21 ?
FLuc inh: 7.9µM*; HBB splice mod: 0%; Epigenetic mod: 2%; UbGFP stabilizer: -5%; PK Bst: 7.3*

Results for CCOC(=O)c1ccc(OCC(=O)c2ccc(O)cc2O)cc1 ?
FLuc inh: -24%; HBB splice mod: 1%[1.84 µM]; Epigenetic mod: 3%; UbGFP stabilizer: 4%; PK Bst: >57

What do the screens show for `O=C(O)Cn1c(-c2ccccc2)nc2ccccc21`?
FLuc inh: -1%; HBB splice mod: 2%; Epigenetic mod: 3%; UbGFP stabilizer: 19%; PK Bst: >57

Results for CN(C)C(=O)c1ccc(-c2nc(N(C)C)c3ccccc3n2)cc1 ?
FLuc inh: 0%[2.29 µM]; HBB splice mod: -2%; Epigenetic mod: -2%[9.22 µM]; UbGFP stabilizer: 5%

How did CCOCCOC(=O)COc1ccc(N2C(=O)c3ccccc3C2=O)cc1 do in these assays?
FLuc inh: 16µM*; HBB splice mod: -3%[0.0738 µM]; Epigenetic mod: -2%; UbGFP stabilizer: -10%[9.17 µM]

What do the screens show for `COc1ccc(C2C3=C(N=C4SCC(=O)N42)c2ccccc2CC3)cc1` (centres undefined)?
FLuc inh: 25µM*; HBB splice mod: 2%; Epigenetic mod: 1%; UbGFP stabilizer: 4%

From PubChem
